This passage reports sensor-assay potency score (higher = more potent) results from the OligoGym collection.
Further: reference of the scale not given here.

The first assay addresses C13orf33. As to the kind of experiment: pooled miR-30 sensor sort-seq; sequence = guide strand. The following applies: shRNA.
TACCTCTTGATGTAGCTGCTGA showed a sensor-assay potency score (higher = more potent) of 0.0733. Same read-out and setting: under TATCTGTCTTCTTATCTTGGGG stands -0.395. Same read-out and setting: under TTGATGTAGCTGCTGAGGCGGT stands -0.889; under TAATAAAGAACAACATTGGTTT, -0.342; under TTAATAAAGAACAACATTGGTT, -0.331. Same read-out and setting: under TAATCGTCTCCTTCTTTTCTGG stands -0.326. As to TCTATCTGTCTTCTTATCTTGG, the sensor-assay potency score (higher = more potent) was -0.385.

A further assay addresses C14orf105. The assay is described as above. To be noted: shRNA.
The sequence TTTCTTTTCTAGTACCTGCTTT had a sensor-assay potency score (higher = more potent) of -0.0807. Same read-out and setting: under TTCCATACCAGTTTTCTTGTAA stands 0.252. On the same count and under the same terms, under TTGCTTATTAATTCTTGCCTCT stands -0.134. The same measure, in the same setting: under TTTCTAGTACCTGCTTTGCTTT stands -0.906; under TTGAATGCAAAGTCCACACGGC, 0.351. Turning to TTGCTTTGTGCATTGTCCTGGC, the sensor-assay potency score (higher = more potent) was 0.239. Still for that read-out and setting: under TTTTCTTTAACTCCATTTGGGC stands -0.637; under TTCTTTTCTAGTACCTGCTTTG, -0.834; under TTTGCTTTGTGCATTGTCCTGG, 0.729. Still for that read-out and setting: under TTAATAATACTTGTTTCTCTGT stands -0.864.

Take TTCCTGAAGTAATTACTCGTGG: the sensor-assay potency score (higher = more potent) is -0.0565. TTTGCTTATTAATTCTTGCCTC returned a sensor-assay potency score (higher = more potent) of 0.114.

The target of a further assay is C14orf109. The description is as above. To be noted: shRNA.
For ATGCTCTGTGCAATGGTCCCGA, the sensor-assay potency score (higher = more potent) was -0.872.

TAACTGCCAAGCATATAGGGAT yielded a sensor-assay potency score (higher = more potent) of -0.363. The same measure, in the same setting: under TTCAAGGAGTGTGTCCATGTGG stands -0.159; under ATAGGAACAAAAACATCTGTAA, -0.255. For the sequence TTGCAAATAACTGCCAAGCATA, the sensor-assay potency score (higher = more potent) is -1.38. On to AAAATAACTGTCCACACCCAAA, for which the sensor-assay potency score (higher = more potent) was -1.6. Still for that read-out and setting: under TTCATCATTCTCCATGCTCTGT stands -0.667; under AAACATAGTAAAATGCTGCTGC, 0.701; under TTAAAGAGTCACTCAGCTCTGA, 0.487. The sequence ATAACTGCCAAGCATATAGGGA came in with a sensor-assay potency score (higher = more potent) of -0.701. In turn, AAAAATAACTGTCCACACCCAA had a sensor-assay potency score (higher = more potent) of -0.714. On the same count and under the same terms, under TACAATCCCACTCCAATCCATC stands -0.538.

The next assay concerns the target C14orf149. Described as above. The following applies: shRNA.
For TTCCCTGTGAATACTGAGCCAG, the sensor-assay potency score (higher = more potent) is -0.697. In turn, TCATCTTCTATTATAAAGCTTG registered a sensor-assay potency score (higher = more potent) of -0.499.

TAATTTAGAGAAAACAGTCCTT yielded a sensor-assay potency score (higher = more potent) of 0.523. The same measure, in the same setting: under TCTTCTATTATAAAGCTTGCTG stands -0.472. On the same count and under the same terms, under TCTATTATAAAGCTTGCTGTAC stands -0.349; under TTATAAAGCTTGCTGTACCCGT, 0.0873; under TTCTATTATAAAGCTTGCTGTA, -1.15. TTAAAATCACCACATTTCGCTT came in with a sensor-assay potency score (higher = more potent) of -0.838.

TAAAATCACCACATTTCGCTTC showed a sensor-assay potency score (higher = more potent) of 0.352.
